From PubChem BioAssay AID1650 (Southern Research Specialized Biocontainment Screening …, 2009) come the findings set out here.

Entries with a potency or affinity are not part of this list. The source made the active and inactive calls. The rule behind the calls is not given here.

The experiment is described as follows: mammalian cell viability reduction – secondary assay, cytotoxicity control for West Nile virus antiviral project, dose response (AID 1650). The conditions noted are these: Mammalian host cell viability, cytotoxicity counter-screen; series mostly up to 10 µM. For orientation: The purpose of a counterscreen is to sort out artefacts and off-target activity.
Consider `CCN(CC)CCC(c1cc(OC)c(OC)c(OC)c1)c1c(OC)cc(OC)c2c(-c3ccccc3)cc(=O)oc12` (stereo not given), for which the call was inactive.

Regarding `Cn1cc(CN2CCCC(C(=O)Nc3ccc(-c4cccc(F)c4)cc3)C2)cn1` (stereo not given), the outcome was inactive.

With `O=C(c1cccc(S(=O)(=O)N2CCOCC2)c1)N1CCOCC1`, the outcome was inactive.

For the compound `Cc1cncn1CCc1nc2c3ccccc3nc(SCC(=O)Nc3cccc(Cl)c3)n2n1`, the outcome was inactive.

For the compound `CN1CCN(NC(=O)c2cc(-c3ccc(Cl)s3)nc3ccccc23)CC1`, the outcome was inactive.

Consider `CN(C)CCNS(=O)(=O)c1ccc(N2CCN(c3ccc(F)cc3)CC2)c([N+](=O)[O-])c1`, for which the compound was classed as inactive.

`COC(=O)c1ccc(C(=O)Nc2cc(Cl)ccc2Cl)cc1NC(=O)c1ccccc1C`: the compound was classed as inactive.

With `O=S(=O)(/C=C/c1ccccc1)Oc1ccccc1`, the call was inactive.

`Cc1cc(C)cc(OC(=O)CS(=O)c2ccc(C(F)(F)F)cc2[N+](=O)[O-])c1` (stereo not given): the call was inactive.

Regarding `CN1CCCC(n2nc(Cc3ccc(Cl)cc3)c3ccccc3c2=O)CC1` (stereo not given), the compound was called inactive.

`CCCCOC(=O)Cn1c2ccc(OC)cc2c2nc3ccccc3nc21`: the call was inactive.

As for `COc1cc(/C=C/C(=O)c2ccc(NS(=O)(=O)c3ccc(C)cc3)cc2)cc(OC)c1O`, the compound was called inactive.

On to `COc1ccc(CN2[C@@H](CC(C)=O)c3ccc(/C=C/C(C)=O)cc3S2(=O)=O)cc1`, for which the result was inactive.

As for `CCN1CCN(CCNC(=O)c2ccc(/C=C3\Sc4ccccc4N(Cc4ccccc4F)C3=O)cc2)CC1`, the result was inactive.

With `Cc1ccc(-c2nc3ccccc3s2)cc1NC(=S)NC(=O)c1cccc2ccccc12`, the result was inactive.

On to `C=CCn1cc(C(=O)NCCOC)c(=O)c2cc(S(=O)(=O)N(CC)CC)ccc21`, for which the call was inactive.

`Cc1cccn2c(=O)c3cc(C(=O)NCCN4CCOCC4)c(=N)n(Cc4ccc(F)cc4)c3nc12`: the compound was called inactive.

Turning to `Cc1ccc2[nH]c(=O)c(CN(CCCN3CCOCC3)C(=O)Nc3ccc(Cl)cc3)cc2c1`, the compound was called inactive.

Consider `Cn1c(CCN2CCCCC2)nc2cc(NC(=O)COc3ccc([N+](=O)[O-])cc3)ccc21`, for which the outcome was inactive.

As for `CCN1CCN(c2cc(C)c3cc(NC(=S)N4CCCC(C)C4)ccc3n2)CC1` (stereo not given), the result was inactive.

For the compound `CSc1cccc(NC(=S)N(CCCN2CCCC2)Cc2cccn2Cc2ccc(Cl)cc2)c1`, the compound was classed as inactive.

As for `O=C(Oc1ccccc1)c1ccc(-n2cnnn2)cc1`, the call was inactive.

For `Cc1cccc(-c2ccc(NC(=O)C3CCN(CC4CC4)CC3)cc2)c1`, the compound was called inactive.

On to `Cc1cc(C)cc(SCc2noc(C(=O)NCCCN3CCOCC3)c2C(=O)NCCCN2CCOCC2)c1`, for which the result was inactive.

On to `COc1cc(NC(=O)c2cc([N+](=O)[O-])ccc2Br)ccc1NC(=O)c1ccco1`, for which the result was inactive.

For the compound `CCCN1CCN(CCCNC(=O)c2cc3c(s2)-c2ccccc2OC3)CC1`, the call was inactive.

Turning to `CCOC(=O)C(=CNc1ccc2c(c1)nnn2-c1ccc(Cl)cc1)C(=O)OCC`, the compound was classed as inactive.

For the compound `Cc1cc(C)nc(S/C=C/C(=O)c2ccccc2F)n1`, the outcome was inactive.

For `CCOC(=O)c1cnc2ccc(OC)cc2c1Nc1ccc(N2CCN(C)CC2)cc1`, the compound was classed as inactive.

In the case of `COc1ccc([C@@H]2[C@@H]3C(=O)N(C(C)(C)C)C(=O)[C@@H]3[C@]3(Cc4ccccc4)C(=O)N(c4ccc(Br)cc4)C(=O)N23)cc1`, the outcome was inactive.

For `COc1ccc(CCNC(=O)c2cc3c(=O)n4cccc(C)c4nc3n(CCCN3CCOCC3)c2=N)cc1`, the result was inactive.

As for `Cc1ccc(-n2c(O)c(C=Nc3ccc4c(c3)OCO4)c3ccccc3c2=O)cc1C`, the compound was classed as inactive.

`CCCCN(C)CCNC(=S)Nc1ccc2nc(N3CCN(CC)CC3)cc(C)c2c1`: the compound was classed as inactive.

`CCOC(=O)c1c(CSCc2ccccc2)oc2ccc(O)c(CN(C)C)c12`: the call was inactive.

As for `CCOC(=O)c1c2c(n(C)c1COC)C(=O)C(=O)c1ccc(Br)cc1-2`, the result was inactive.

For `N#Cc1ncc(-c2ccc3c(c2)OCCOCCOCCOCCOCCO3)nc1C#N`, the compound was classed as inactive.

With `CN1CCN(CC(=O)Nc2c(C(=O)c3ccccc3)oc3ccccc23)CC1`, the result was inactive.

As for `Cc1ccc(/C=C2/Sc3ccc(C(=O)N4CCN(C)CC4)cc3NC2=O)cc1`, the compound was classed as inactive.

`COc1ccccc1CN1CCC(CNS(=O)(=O)c2cc(-c3onc(C)c3C)ccc2OC)CC1`: the compound was classed as inactive.

`COc1cc(C=Nc2c(C)cc(C)cc2C)ccc1OC(C)=O`: the call was inactive.
